From PubChem BioAssay (NCATS)
Results filed as inconclusive are left out.

Experiment: qHTS Assay for Lipid Storage Modulators (AID 1519)
Settings: Drosophila S3 cells, BODIPY lipid droplet/cell ratio, laser cytometry; measured here: lipid channel max response; cells loaded with oleic acid
Method in brief: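 Cells seeded at 5,000 per well were treated with compounds over a concentration series and loaded with oleic acid (400 uM, as added). Lipid droplet fluorescence (488 nm excitation, 500-530 nm channel) was read by laser-scanning cytometry and normalized to 20 uM Triacsin C.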
With `COc1cc(-c2cc(=O)c3c(O)c(OC)c(OC)c(OC)c3o2)cc(OC)c1OC` the max response was 8.84%.
`C#C[C@]1(O)CCC2C3CCC4=Cc5oncc5C[C@@]4(C)C3CC[C@@]21C` (stereo not given in full) gave a max response of 21.9%.
Compound `CC(=O)OC1CC2C(C)(C)C=CC(=O)[C@@]2(C)C2CC[C@@]3(C)C(c4ccoc4)OC(=O)C4OC43[C@]12C` (stereo not given in full) has a max response of -1.42%.
Compound `CC1(C)CCC2(C(=O)O)CC[C@]3(C)C(=CCC4[C@]5(C)CCC(O)C(C)(C)C5C(O)C[C@]43C)C2C1` (stereo not given in full) has a max response of 24.8%.
In the case of `CC1(C)C(=O)C2C[C@]3(O)C4=CC(=O)OC(c5ccoc5)[C@]4(C)CCC3[C@](C)(C2=O)C1CC(=O)O` (stereo not given in full), the max response was 6.28%.
`Cc1cc(=O)oc2c(O)c(O)ccc12` showed a max response of -9.34%.
With `C#C[C@@]1(O)CCC2C3CCC4=CC(=O)CCC4C3CC[C@@]21CC` (stereo not given in full) the max response was 32.9%.
Work on `C[C@@H]1CCC2[C@](C)(CO)C(O)CC[C@@]2(C)[C@@]12CC[C@](CO)(CCO)O2` (stereo not given in full) yielded a max response of 17.7%.
Compound `CC1(C)CCCC2(C)C3C(O)CC2(C)C(O)C31` (stereo not given) has a max response of -0.711%.
Work on `COc1ccc2c(c1OC)C(=O)O[C@H]2C1c2c(cc3c(c2OC)OCO3)CCN1C` (stereo not given in full) yielded a max response of 32.4%.
For `CC(=O)O[C@](C)(CCC=C(C)C)C1CC=C(C)CC1` (stereo not given in full), the max response was 22%.
Compound `COc1ccc(C2Oc3cc(OC)cc(OC)c3CC2O)cc1` (stereo not given) has a max response of 23.9%.
In the case of `COc1cccc(O)c1O`, the max response was 20.7%.
For `CC1(C)C[C@@H]2C(=O)CCC3O[C@@]3(C)CCC21` (stereo not given in full), the max response was 26.4%.
`CC(=O)OCC(=O)[C@]1(O)C(C)CC2C3CCC4=CC(=O)C=C[C@@]4(C)[C@]3(F)C(O)C[C@@]21C` (stereo not given in full) gave a max response of 2.72%.
With `O=C1c2ccccc2C(=O)c2c(O)c(O)cc(O)c21` the max response was 7.97%.
In the case of `CC(=O)OC1CC(OC(C)=O)[C@]2(C)C(CC(=O)[C@]3(C)C2CC[C@@]2(C)C(C(=O)O)OC(=O)C4OC423)C1(C)C` (stereo not given in full), the max response was 15.4%.
Work on `COC1=CC(=O)C(C(=O)c2ccccc2)=CC1=O` yielded a max response of 25.8%.
`COc1ccc(C2CC(=O)c3c(O)cc(O)cc3O2)cc1O` (stereo not given) showed a max response of 6.13%.
Compound `COc1ccc(-c2coc3c(O)c(OC)ccc3c2=O)cc1` has a max response of 28.5%.
Compound `COC(=O)/C(=C1\OC(=O)C(c2ccccc2)C1=O)c1ccccc1` (stereo not given) has a max response of 17.7%.
Compound `COC(=O)C1OC(=O)C2O[C@@]23[C@]2(C)C(OC(C)=O)CC4C(C)(C)C(=O)CC[C@]4(C)C2CC[C@@]13C` (stereo not given in full) has a max response of 4.55%.
With `O=c1c(O)c(-c2ccccc2)oc2cccc(O)c12` the max response was 18.2%.
`Cc1cc(O)c(C=O)c(O)c1C(=O)O` showed a max response of 11.5%.
`O=C(NC1CCCCC1)NC1CCCCC1` gave a max response of 30.7%.
`CC1(C)OC2CC3C4CC(F)C5=CC(=O)C=C[C@@]5(C)[C@@]4(F)C(O)C[C@@]3(C)[C@]2(C(=O)CO)O1` (stereo not given in full) showed a max response of 16.5%.
In the case of `O=c1cc(-c2ccccc2)oc2cccc(O)c12`, the max response was 21.9%.
`COC(=O)CC1C(C)(C)C2(O)OC34CC2C(=O)[C@@]1(C)C3CC[C@]1(C)C4=CC(=O)OC1c1ccoc1` (stereo not given in full) gave a max response of 8.19%.
Work on `CC1CC2C3CCC4=CC(=O)C=C[C@]4(C)[C@@]3(Cl)C(O)C[C@]2(C)C1(OC(=O)c1ccco1)C(=O)CCl` (stereo not given in full) yielded a max response of 6.32%.
`S=c1ccss1` showed a max response of 13.7%.
`CC1(C)C(O)C=C[C@@]2(C)C1CC(=O)O[C@@]1(C)C3=CC(=O)OC(c4ccoc4)[C@]3(C)CCC21` (stereo not given in full) showed a max response of 14.6%.
`COc1ccc(-c2coc3cc(O)ccc3c2=O)c(OC)c1` gave a max response of 3.26%.
Work on `COc1cc(O)cc(OC)c1OC` yielded a max response of -12.4%.
For `CC1CC[C@@]23CCC4(C)[C@@]5(C)CCC6C(C)(C)C(O)CC[C@@]6(C)C5C=C[C@@]4(OC2=O)C3C1C` (stereo not given in full), the max response was 12.3%.
For `CC1(C)CC[C@]2(C(=O)O)CC[C@@]3(C)C(=CCC4[C@@]5(C)CCC(O)[C@@](C)(CO)C5CC[C@@]43C)C2C1` (stereo not given in full), the max response was 17.6%.
`COC(=O)c1cc(OC)c(=O)c2c(OC)c(OC)ccc2c1` showed a max response of 7.78%.
In the case of `COc1ccc(C2CC(=O)c3ccc(OC)cc3O2)cc1` (stereo not given), the max response was 45.7%.
`CCOC(=O)C(Cc1ccc(O)cc1)NC(C)=O` (stereo not given) showed a max response of 13.9%.
In the case of `COc1ccc(C(=O)c2ccc(O)cc2)c(O)c1O`, the max response was 8.25%.
`CC(C)=CCOc1cc2oc(=O)ccc2cc1O` showed a max response of -2.91%.
